Measurements from PubChem BioAssay AID1159580 (chemical genetic matrix, 2015).
Where “and” joins values, the source holds several entries; their conditions need not be identical. Equal values may be shown once. About 2,000 (36%) of roughly 5,500 compounds were called active. Another 18% or so got no clear call; they are omitted. Cut-off read from the data, not from the text of the source: active = normalized growth mostly below about 0.91 (no sharp cut-off); inconclusive = no clear call, values can overlap the other calls; inactive = mostly above about 0.92. This is one part of the list.

Assay: chemical genetic growth profiling, strain panel (AID 1159580);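 note: tested at 20 µM; growth read once vehicle control cultures reached saturation at 30 °C; 1 = growth at the plate median or of vehicle wells; lower values mean less growth of the strain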
Conditions: growth OD

Measured: normalized growth

COc1cc(OC)c2c(c1)OC(c1ccccc1)CC2=O (stereo unspecified)
inactive: S. cerevisiae deletion strains, locus YBR021W, strain FUR4, hits give low values 0.99 | S. cerevisiae deletion strains, locus YBR229C, strain ROT2, hits give low values 0.986 | S. cerevisiae deletion strains, locus YCL029C, strain bik1, hits give low values 1.03 | S. cerevisiae deletion strains, locus YDL035C, strain GPR1, hits give low values 0.988 | S. cerevisiae deletion strains, locus YDL074C, strain BRE1, hits give low values 0.994 | S. cerevisiae deletion strains, locus YDL101C, strain DUN1, hits give low values 0.989 | S. cerevisiae deletion strains, locus YDL185W, strain tfp1, hits give low values 1.01 | S. cerevisiae deletion strains, locus YDL192W, strain arf1, hits give low values 0.979 | S. cerevisiae deletion strains, locus YDR101C, strain arx1, hits give low values 1.02 | S. cerevisiae deletion strains, locus YDR150W, strain NUM1, hits give low values 0.983 | S. cerevisiae deletion strains, locus YDR162C, strain NBP2, hits give low values 0.987 | S. cerevisiae deletion strains, locus YDR318W, strain mcm21, hits give low values 0.988 | S. cerevisiae deletion strains, locus YDR388W, hits give low values 0.999 | S. cerevisiae deletion strains, locus YDR502C, strain sam2, hits give low values 1 | S. cerevisiae deletion strains, locus YEL061C, strain CIN8, hits give low values 0.984 | S. cerevisiae deletion strains, locus YER110C, hits give low values 1.01 | S. cerevisiae deletion strains, locus YER155C, strain BEM2, hits give low values 0.996 | S. cerevisiae deletion strains, locus YER167W, strain BCK2, hits give low values 0.994 | S. cerevisiae deletion strains, locus YGL078C, strain dbp3, hits give low values 1.01 | S. cerevisiae deletion strains, locus YGL086W, strain mad1, hits give low values 1 | S. cerevisiae deletion strains, locus YGL248W, strain PDE1, hits give low values 0.987 | S. cerevisiae deletion strains, locus YGR135W, strain pre9, hits give low values 0.977 | S. cerevisiae deletion strains, locus YGR252W, strain gcn5, hits give low values 1.01 | S. cerevisiae deletion strains, locus YHR030C, strain SLT2, hits give low values 0.987 and 0.965 | S. cerevisiae deletion strains, locus YHR079C, strain IRE1 (second series), hits give low values 1.01 | S. cerevisiae deletion strains, locus YHR079C, strain IRE1, hits give low values 0.963 | S. cerevisiae deletion strains, locus YHR094C, strain hxt1, hits give low values 1.01 | S. cerevisiae deletion strains, locus YHR129C, strain ARP1, hits give low values 0.986 | S. cerevisiae deletion strains, locus YHR200W, strain rpn10, hits give low values 0.997 | S. cerevisiae deletion strains, locus YIL066C, strain RNR3, hits give low values 0.983 | S. cerevisiae deletion strains, locus YIL073C, strain SPO22, hits give low values 1.03 | S. cerevisiae deletion strains, locus YIL125W, strain kgd1, hits give low values 1.01 | S. cerevisiae deletion strains, locus YIR030C, strain dcg1, hits give low values 1 | S. cerevisiae deletion strains, locus YJL095W, strain BCK1, hits give low values 0.932 and 0.982 | S. cerevisiae deletion strains, locus YJL134W, strain LCB3, hits give low values 0.985 | S. cerevisiae deletion strains, locus YJL168C, strain set2, hits give low values 1 | S. cerevisiae deletion strains, locus YJL187C, strain SWE1 (second series), hits give low values 0.994 | S. cerevisiae deletion strains, locus YJR043C, strain POL32, hits give low values 1 | S. cerevisiae deletion strains, locus YJR066W, strain TOR1, hits give low values 0.93 | S. cerevisiae deletion strains, locus YJR075W, strain HOC1, hits give low values 0.992 | S. cerevisiae deletion strains, locus YKL009W, strain mrt4, hits give low values 0.996 | S. cerevisiae deletion strains, locus YKL068W, hits give low values 0.994 | S. cerevisiae deletion strains, locus YKL085W, strain MDH1 (second series), hits give low values 0.991 | S. cerevisiae deletion strains, locus YKL085W, strain MDH1, hits give low values 0.991 | S. cerevisiae deletion strains, locus YKL190W, strain CNB1, hits give low values 0.984 | S. cerevisiae deletion strains, locus YKR001C, strain vps1, hits give low values 0.951 | S. cerevisiae deletion strains, locus YLR039C, strain RIC1, hits give low values 0.842 | S. cerevisiae deletion strains, locus YLR058C, strain SHM2, hits give low values 0.987 | S. cerevisiae deletion strains, locus YLR102C, strain apc9, hits give low values 1 | S. cerevisiae deletion strains, locus YLR113W, strain HOG1, hits give low values 1 | S. cerevisiae deletion strains, locus YLR262C, strain YPT6, hits give low values 0.836 | S. cerevisiae deletion strains, locus YLR268W, strain sec22, hits give low values 1.01 | S. cerevisiae deletion strains, locus YLR330W, strain CHS5, hits give low values 0.98 | S. cerevisiae deletion strains, locus YLR342W, strain FKS1 (second series), hits give low values 0.959 | S. cerevisiae deletion strains, locus YLR371W, strain rom2, hits give low values 1.02 | S. cerevisiae deletion strains, locus YLR418C, strain cdc73, hits give low values 1.03 | S. cerevisiae deletion strains, locus YML016C, strain PPZ1, hits give low values 0.983 | S. cerevisiae deletion strains, locus YML032C, strain rad52, hits give low values 1.02 | S. cerevisiae deletion strains, locus YML124C, strain tub3, hits give low values 1 | S. cerevisiae deletion strains, locus YMR078C, strain ctf18, hits give low values 1 | S. cerevisiae deletion strains, locus YMR223W, strain ubp8, hits give low values 0.983 | S. cerevisiae deletion strains, locus YMR307W, strain GAS1, hits give low values 0.902 | S. cerevisiae deletion strains, locus YNL067W, strain RPL9B, hits give low values 0.993 | S. cerevisiae deletion strains, locus YNL128W, strain TEP1, hits give low values 1.01 | S. cerevisiae deletion strains, locus YNL153C, strain GIM3, hits give low values 1 | S. cerevisiae deletion strains, locus YNL183C, strain NPR1, hits give low values 0.915 | S. cerevisiae deletion strains, locus YNL233W, strain BNI4, hits give low values 0.97 | S. cerevisiae deletion strains, locus YNL250W, strain rad50, hits give low values 1.03 | S. cerevisiae deletion strains, locus YNL271C, strain bni1, hits give low values 1 | S. cerevisiae deletion strains, locus YNL298W, strain CLA4, hits give low values 1.03 | S. cerevisiae deletion strains, locus YNL307C, strain MCK1, hits give low values 1 | S. cerevisiae deletion strains, locus YNR052C, strain pop2, hits give low values 0.989 | S. cerevisiae deletion strains, locus YOL006C, strain TOP1, hits give low values 0.848 | S. cerevisiae deletion strains, locus YOL012C, strain htz1 1.5 | S. cerevisiae deletion strains, locus YOL147C, strain pex11, hits give low values 1.01 | S. cerevisiae deletion strains, locus YOR061W, strain CKA2, hits give low values 0.983 | S. cerevisiae deletion strains, locus YOR069W, strain VPS5, hits give low values 0.984 | S. cerevisiae deletion strains, locus YOR136W, strain idh2, hits give low values 1.01 | S. cerevisiae deletion strains, locus YOR144C, strain elg1, hits give low values 1.01 | S. cerevisiae deletion strains, locus YOR184W, strain ser1, hits give low values 0.955 | S. cerevisiae deletion strains, locus YOR231W, strain MKK1, hits give low values 0.951 | S. cerevisiae deletion strains, locus YOR316C, strain cot1, hits give low values 1.01 | S. cerevisiae deletion strains, locus YPL055C, strain LGE1, hits give low values 1.01 | S. cerevisiae deletion strains, locus YPL241C, strain CIN2, hits give low values 0.978 | S. cerevisiae deletion strains, locus YPL256C, strain CLN2, hits give low values 0.972 | S. cerevisiae deletion strains, locus YPR119W, strain clb2, hits give low values 1.01 | S. cerevisiae deletion strains, locus YPR141C, strain kar3, hits give low values 1.01 | S. cerevisiae deletion strains, locus YPR163C, strain tif3, hits give low values 1.03 | S. cerevisiae deletion strains, locus YPR167C, strain met16, hits give low values 1 | S. cerevisiae deletion strains, strain wtn01, hits give low values 1.01 | S. cerevisiae strains, strain wild type, hits give low values 0.987
